From PubChem
The sample as a whole holds a higher share of hits than the screen did.
miR122 inh: raises miR-122 sensor activity in Huh7 cells. actives 0.14% (n = 340,000). Huh7 psiCHECK-miR122 Renilla luciferase sensor, 48 h. activation, % at 12.5 µM;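 active means mean activation of 30% or more, with every replicate also reaching 30%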;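 further: 0% = median of neutral control wells and 100% = median of positive control wells; higher luciferase signal means stronger suppression of miR-122 activity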
* = called active by the depositor.

SMILES	miR122 inh
CCC(=O)N(C)C[C@@H]1Oc2ncc(C#Cc3ccc(OC)cc3)cc2C(=O)N([C@@H](C)CO)C[C@H]1C	-1.9
C[C@@H]1CN([C@H](C)CO)S(=O)(=O)c2ccc(C#C[C@@H](C)O)cc2O[C@@H]1CN(C)Cc1cncnc1	0.0
CO[C@@H]1CN(C)C(=O)c2cc(NS(=O)(=O)c3ccccc3)ccc2OC[C@@H](C)N(C)C[C@H]1C	-0.7
Cc1cc(C)cc(OCC(O)CN2CCC(CN3C(=O)c4cccc5cccc(c45)C3=O)CC2)c1 (stereo not given)	67.0*
COCC(=O)N1[C@H](CO)[C@H]2c3ccccc3N(C(=O)C3CC3)C[C@H]21	41.7*
COCC#Cc1cnc2c(c1)C(=O)N([C@@H](C)CO)C[C@H](C)[C@H](CN(C)S(=O)(=O)c1cccc(OC)c1)O2	8.2
COCC(=O)N(C)C[C@@H]1Oc2cc(C#CC3CC3)ccc2S(=O)(=O)N([C@H](C)CO)C[C@@H]1C	-5.4
Cc1cc(OCC(O)CN2CCOCC2)cc(C)c1Cl (stereo not given)	-90.7
C[C@H]1CN([C@@H](C)CO)C(=O)c2cc(C#Cc3cccnc3)cnc2O[C@@H]1CN(C)S(C)(=O)=O	-1.4
COCC#Cc1ccc2c(c1)O[C@H](CN(C)C(=O)C1CCCCC1)[C@@H](C)CN([C@H](C)CO)S2(=O)=O	-12.3
CC(C)CC#Cc1cnc2c(c1)C(=O)N([C@@H](C)CO)C[C@@H](C)[C@H](CN(C)C(=O)CC1CC1)O2	8.5
COc1ccc(-c2cnc3c(c2)C(=O)N([C@H](C)CO)C[C@@H](C)[C@H](CN(C)C(=O)C2CCOCC2)O3)cc1	-1.4
CN1C(=O)c2cc(NC(=O)c3cccc(F)c3)ccc2OC[C@H]2O[C@H](CC(=O)N3CCc4ccccc4C3)CC[C@H]21	36.7*
C/C=C/c1ccc2c(c1)O[C@@H](CN(C)CCC)[C@@H](C)CN([C@H](C)CO)S2(=O)=O	2.4
C[C@H](CO)N1C[C@H](C)[C@@H](CN(C)Cc2ccc3c(c2)OCO3)Oc2c(NC(=O)C3CC3)cccc2C1=O	-92.5
O=C(Nc1ccccc1F)N1C[C@@H]2[C@H](c3ccccc31)[C@@H](CO)N2C(=O)C1CCCC1	-130.0
C[C@@H]1CN([C@@H](C)CO)S(=O)(=O)c2ccc(-c3cncnc3)cc2O[C@@H]1CN(C)C(=O)Cc1ccncc1	0.6
C[C@H](CO)N1C[C@H](C)[C@H](CN(C)C(=O)CC2CC2)Oc2cc(C#CCC3CCCC3)ccc2S1(=O)=O	-6.1
C[C@@H]1CN([C@H](C)CO)C(=O)c2cc(-c3cncnc3)cnc2O[C@@H]1CN(C)Cc1cncnc1	-9.7
CCCC(=O)Nc1ccc2c(c1)C(=O)N(C)C[C@@H](OC)[C@H](C)CN[C@@H](C)CO2	-1.0
C[C@@H]1CN([C@@H](C)CO)C(=O)c2cc(C#CCC3CCCC3)cnc2O[C@H]1CN(C)C(=O)CC1CC1	-0.4
OC(c1cc(C(F)(F)F)nc2c(Cl)cc(Cl)cc12)C1CCCCN1 (stereo not given)	40.8*
C[C@@H]1CN([C@@H](C)CO)C(=O)c2cc(/C=C/c3ccccc3)cnc2O[C@H]1CN(C)C(=O)C1CCOCC1	-3.3
C[C@H](CO)N1C[C@H](C)[C@@H](CN(C)C(=O)c2ccncc2)Oc2ncc(/C=C/c3ccccc3)cc2C1=O	8.9
COc1ccc(NC(=O)CCN2C(=O)c3ccccc3C2=O)cc1	-91.4
SMILES	miR122 inh
Cc1noc(C)c1NC(=O)N(C)C[C@H]1Oc2ncc(C#CC3CCCCC3)cc2C(=O)N([C@@H](C)CO)C[C@@H]1C	-5.9
CCC(=O)N1C[C@H](C)[C@@H](OC)CN(C)C(=O)c2ccc(NC(=O)C3CCCCC3)cc2OC[C@H]1C	-1.8
C[C@H]1CN([C@@H](C)CO)C(=O)c2cc(/C=C/c3ccccc3)cnc2O[C@H]1CN(C)Cc1ccccc1F	9.7
CCC(=O)N(C)C[C@H]1Oc2cc(-c3cccc(C#N)c3)ccc2S(=O)(=O)N([C@H](C)CO)C[C@@H]1C	1.9
C[C@@H]1CN([C@H](C)CO)S(=O)(=O)c2ccc(C#C[C@@H](C)O)cc2O[C@@H]1CN(C)C	0.1
COc1ccccc1-c1cnc2c(c1)C(=O)N([C@@H](C)CO)C[C@@H](C)[C@H](CN(C)Cc1ccccc1)O2	-1.3
C[C@@H]1CN([C@H](C)CO)C(=O)c2cccc(NC(=O)c3ccc(-c4nccs4)cc3)c2O[C@@H]1CN(C)Cc1ccc(C(=O)Nc2ccccc2N)cc1	-203.3
C[C@H](CO)N1C[C@H](C)[C@H](CN(C)S(C)(=O)=O)Oc2ncc(Br)cc2C1=O	-0.9
Cc1ccc(-c2ccc3c(c2)O[C@H](CN(C)Cc2cccc(C(=O)O)c2)[C@@H](C)CN([C@H](C)CO)S3(=O)=O)cc1	-16.1
C[C@@H]1CN([C@@H](C)CO)C(=O)c2cc(C#Cc3ccccn3)cnc2O[C@@H]1CN(C)CC1CCOCC1	2.5
C[C@@H]1CN([C@H](C)CO)C(=O)c2cc(-c3cccnc3)cnc2O[C@@H]1CN(C)S(C)(=O)=O	-3.9
O=C(c1ccc(F)cc1)N1C[C@H]2[C@@H](c3ccccc31)[C@@H](CO)N2C(=O)c1ccc(F)cc1	-364.1
O=C(Nc1ccccc1F)N1C[C@H]2[C@@H](c3ccccc31)[C@@H](CO)N2C(=O)c1ccc(F)cc1	-240.3
CCOc1ccc(CCNC(=O)C2CCN(S(=O)(=O)N3CCC(C)CC3)CC2)cc1OCC	33.3*
CO[C@H]1CN(C)C(=O)c2cc(NC(C)=O)ccc2OC[C@@H](C)N(C(=O)c2ccccc2)C[C@@H]1C	0.5
CN1C(=O)c2cc(NC(=O)c3cccc(F)c3)ccc2OC[C@H]2O[C@@H](CC(=O)O)CC[C@H]21	53.3*
CCc1nc2sc(C)c(C)c2c(=O)n1CCO	34.7*
O=C(NC1CCCC1)C(c1ccccc1)N(Cc1ccc2c(c1)OCO2)C(=O)Cc1cccs1 (stereo not given)	-90.1
CCOc1ccc(NS(=O)(=O)c2cc(NC(=O)C3CC3)ccc2C)cc1Br	-140.2
C[C@@H]1CN([C@H](C)CO)C(=O)c2cc(-c3ccncc3)cnc2O[C@H]1CN(C)C(=O)Cc1ccccn1	7.8
C[C@H]1CN([C@@H](C)CO)C(=O)c2cc(C#CC3(O)CCCC3)cnc2O[C@H]1CN(C)S(=O)(=O)c1ccc(F)cc1	2.2
CO[C@H]1CN(C)C(=O)c2ccc(NC(=O)c3ccccc3)cc2OC[C@H](C)N(C)C[C@H]1C	-1.6
Oc1ccc(-c2nc(-c3ccc(O)c(O)c3)cs2)cc1	30.3*
CC(C)NC(=O)N(C)C[C@@H]1Oc2cc(-c3ccccc3)ccc2S(=O)(=O)N([C@H](C)CO)C[C@@H]1C	-0.1
O=C(COc1ccc(S(=O)(=O)NC2CCCCC2)cc1)Nc1ccc2c(c1)OCCO2	-101.2
C[C@H](CO)N1C[C@H](C)[C@@H](CN(C)Cc2ccc(C(=O)O)cc2)Oc2ncc(-c3ccc(F)cc3)cc2C1=O	3.5
C[C@@H]1CN([C@H](C)CO)S(=O)(=O)c2ccc(C#CC3CC3)cc2O[C@@H]1CN(C)C(=O)C1CC1	13.8
C[C@@H]1CN([C@H](C)CO)C(=O)c2cc(C#Cc3ccccc3)cnc2O[C@@H]1CN(C)Cc1ccccn1	-0.3
COc1ccc(NC(=O)/C(Cl)=C(/Cl)S(=O)(=O)Cc2ccccc2)cn1	32.3*
